Assay [1] addresses Vitamin D3 receptor (Homo sapiens) (UniProt P11473). The assay can be described thus: qHTS assay for small molecule agonists of vitamin D receptor signaling (AID 588543).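 Further: 0% = DMSO basal and 100% = reference agonist control.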 The following applies: HEK293T VDR-UAS-bla, beta-lactamase ratio, 16 h; series mostly up to 76.8 µM. The gist of the method:
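Agonist-mode beta-lactamase reporter: HEK293T VDR-UAS-bla cells in charcoal-stripped 2% FBS, compound series 16 h 37 C, CCF4 2 h RT. EC50 from Hill fit, scaled against DMSO and 50 nM calcitriol control.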

Assay [2] concerns the target Cytochrome P450 3A4 (Homo sapiens) (UniProt P08684). Nature of the assay: qHTS Assay for Activators of Cytochrome P450 3A4 (AID 885; active means well fitted curve in the direction sought with a large enough effect; inconclusive means small, poorly fitted or top-dose-only effect, or another doubt; inactive means no such curve, though single readings can be large; an effect the other way counts as inactive or inconclusive; further: nearly all actives have a fitted effect of over 65% in size). As to conditions: recombinant CYP3A4, Luciferin-PPXE luminescence, 60 min; series mostly up to 57.1 µM. The gist of the method: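 CYP3A4 activity: Luciferin-PPXE O-dealkylation, 25uM substrate, 200mM KPO4, RT throughout. Read-out is luciferase luminescence; higher values reflect activation.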
(In general: qHTS replaces the single test concentration by a dilution series.)

Assay [3] deals with Estrogen receptor (Homo sapiens) (UniProt P03372). Nature of the assay: qHTS assay for small molecule antagonists of estrogen receptor alpha signaling (AID 588513; active means well fitted curve in the direction sought with a large enough effect in the signal ratio, with a control signal flat, not every such curve was filed as active; inconclusive means small, poorly fitted or top-dose-only effect, or effect the other way, or a change in a side signal; inactive means no such curve, though single readings can be large or run the other way; the % refers to the signal ratio; further: potency means the concentration at half of the fitted maximal effect). The following applies: ER-alpha-UAS-bla HEK293, beta-lactamase ratio, antagonist mode; series mostly up to 76.9 µM. An outline of the steps: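 Antagonist mode: inhibition of 0.5 nM 17-beta-estradiol-driven beta-lactamase reporter in HEK 293 ER-alpha-UAS-bla cells, 18 h at 37C, CCF4 readout after 2 h at RT. Normalised to estradiol and DMSO; titration fitted to Hill.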
Sequence of Estrogen receptor (Homo sapiens) (P03372 whole entry, looked up): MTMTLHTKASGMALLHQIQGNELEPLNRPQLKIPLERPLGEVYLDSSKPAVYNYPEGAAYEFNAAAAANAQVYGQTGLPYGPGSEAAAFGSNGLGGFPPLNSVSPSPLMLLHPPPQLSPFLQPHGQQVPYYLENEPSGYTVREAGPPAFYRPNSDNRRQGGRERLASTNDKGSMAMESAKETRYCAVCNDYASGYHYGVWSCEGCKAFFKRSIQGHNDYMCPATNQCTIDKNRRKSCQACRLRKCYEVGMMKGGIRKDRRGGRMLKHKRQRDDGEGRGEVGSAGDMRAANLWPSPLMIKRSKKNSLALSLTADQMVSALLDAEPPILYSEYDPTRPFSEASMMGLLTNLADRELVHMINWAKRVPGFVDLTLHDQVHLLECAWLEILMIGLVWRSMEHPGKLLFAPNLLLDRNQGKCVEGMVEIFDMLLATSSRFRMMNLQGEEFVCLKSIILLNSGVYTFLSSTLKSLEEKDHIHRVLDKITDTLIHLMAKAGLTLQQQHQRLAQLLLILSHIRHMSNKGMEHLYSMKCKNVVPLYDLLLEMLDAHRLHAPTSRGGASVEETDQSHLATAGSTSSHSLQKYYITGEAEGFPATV

In assay [4] the target is Bile acid receptor (Homo sapiens) (UniProt Q96RI1). Nature of the assay: qHTS assay for small molecule antagonists of farnesoid X receptor signaling (AID 588526). Further: on the % scale 0 is the no-effect control and ±100 the full control effect. The following applies: HEK293T FXR-UAS-bla, beta-lactamase ratio, antagonist mode; series mostly up to 76.7 µM. The gist of the method: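 Concentration-response titrations were fitted to the Hill equation for half-maximal inhibition and maximal response, with data normalised to 50 uM chenodeoxycholic acid and DMSO control wells. Cells: FXR-UAS-bla HEK293T, dialyzed FBS.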
Sequence of Bile acid receptor (Homo sapiens) (Q96RI1 whole entry, looked up): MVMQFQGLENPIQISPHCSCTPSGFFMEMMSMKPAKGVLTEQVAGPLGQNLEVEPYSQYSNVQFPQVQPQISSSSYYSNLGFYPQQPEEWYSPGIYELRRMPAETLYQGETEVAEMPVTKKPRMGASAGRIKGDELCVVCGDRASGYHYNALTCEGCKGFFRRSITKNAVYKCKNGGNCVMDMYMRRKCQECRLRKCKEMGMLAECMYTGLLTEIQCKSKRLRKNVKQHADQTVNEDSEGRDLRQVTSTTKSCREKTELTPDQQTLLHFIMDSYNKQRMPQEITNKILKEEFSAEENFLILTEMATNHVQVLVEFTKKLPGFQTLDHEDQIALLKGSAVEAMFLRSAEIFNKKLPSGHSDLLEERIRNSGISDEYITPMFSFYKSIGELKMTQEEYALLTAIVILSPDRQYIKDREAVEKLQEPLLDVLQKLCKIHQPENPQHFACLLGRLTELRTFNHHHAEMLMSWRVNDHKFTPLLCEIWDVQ

A short description of assay [5]: qHTS assay for small molecule agonists of retinoid X receptor alpha signaling (AID 588544).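 On activation: 0% = DMSO basal wells and 100% = reference agonist.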 As to conditions: HEK293T RXRa-UAS-bla, beta-lactamase reporter, 18 h; 530 nm emission.
Assay [6] deals with Retinoic acid receptor RXR-alpha (Homo sapiens) (UniProt P19793). The description is as above. The following applies: HEK293T RXRa-UAS-bla, beta-lactamase reporter, 18 h; series mostly up to 76.7 µM.
Sequence of Retinoic acid receptor RXR-alpha (Homo sapiens) (P19793 whole entry, looked up): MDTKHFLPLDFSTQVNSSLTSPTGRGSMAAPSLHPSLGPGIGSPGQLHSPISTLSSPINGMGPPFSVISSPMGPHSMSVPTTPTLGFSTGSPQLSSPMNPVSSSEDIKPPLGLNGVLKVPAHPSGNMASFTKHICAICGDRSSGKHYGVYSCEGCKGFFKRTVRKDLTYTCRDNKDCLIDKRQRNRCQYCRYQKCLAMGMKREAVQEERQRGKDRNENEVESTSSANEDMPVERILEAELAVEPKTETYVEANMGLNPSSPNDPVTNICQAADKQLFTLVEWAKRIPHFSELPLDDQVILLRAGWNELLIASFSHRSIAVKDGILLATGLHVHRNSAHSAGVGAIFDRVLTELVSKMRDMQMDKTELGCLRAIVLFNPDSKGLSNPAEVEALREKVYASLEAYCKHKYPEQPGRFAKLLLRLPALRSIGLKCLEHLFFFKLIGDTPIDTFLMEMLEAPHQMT
The nature of assay [7]: qHTS assay for small molecule activators of the human pregnane X receptor (PXR) signaling pathway (AID 720659; call rule not given here; further: 0% is about no effect). The following applies: DPX-2 HepG2 CYP3A4-luciferase, 24 h; series mostly up to 92.3 µM.
For assay [8], the target named is Thyroid hormone receptor beta (Homo sapiens) (UniProt P10828). Nature of the assay: qHTS assay for small molecule agonists of thyroid hormone receptor beta signaling (AID 588545). The following applies: TR-UAS-bla GripTite HEK 293, beta-lactamase ratio, agonist mode, 18 h, percent of T3 response, DMSO as zero; series mostly up to 76.7 µM. An outline of the steps: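 Agonist activity was read as beta-lactamase CCF4 fluorescence (405 ex, 460/530 em), scaled between DMSO (0%) and 10 nM T3 (100%), then Hill-fitted for EC50 and efficacy. HEK 293 TR-UAS-bla cells in 2% charcoal/dextran FBS medium were exposed 18 h at 37 C.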
Sequence of Thyroid hormone receptor beta (Homo sapiens) (P10828 whole entry, looked up): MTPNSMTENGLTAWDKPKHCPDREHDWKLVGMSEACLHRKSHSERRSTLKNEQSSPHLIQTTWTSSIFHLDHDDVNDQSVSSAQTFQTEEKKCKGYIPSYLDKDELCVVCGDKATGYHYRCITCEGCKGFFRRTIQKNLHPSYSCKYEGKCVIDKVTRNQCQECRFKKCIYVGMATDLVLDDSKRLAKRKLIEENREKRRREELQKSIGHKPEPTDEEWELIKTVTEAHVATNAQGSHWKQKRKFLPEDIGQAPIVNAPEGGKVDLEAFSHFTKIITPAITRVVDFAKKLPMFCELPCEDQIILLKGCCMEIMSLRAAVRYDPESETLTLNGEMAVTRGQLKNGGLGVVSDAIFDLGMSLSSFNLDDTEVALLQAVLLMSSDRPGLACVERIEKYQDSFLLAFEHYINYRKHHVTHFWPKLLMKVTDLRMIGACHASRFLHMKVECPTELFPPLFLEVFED

Assay [9] has as its target Vitamin D3 receptor (Homo sapiens) (UniProt P11473). The assay can be described thus: qHTS assay for small molecule antagonists of vitamin D receptor signaling (AID 588541). Further: potency means the concentration at half of the fitted maximal effect. The following applies: HEK293T VDR-UAS-bla, beta-lactamase ratio, antagonist mode; series mostly up to 76.7 µM. An outline of the steps:
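VDR-UAS-bla HEK293T cells (2000/well, 2% charcoal-stripped FBS) were treated with titrated compounds plus 1-alpha,25-dihydroxyvitamin D3 (50 nM or 3 nM final) for 16 h at 37 C. CCF4 beta-lactamase fluorescence was read; Hill fits gave IC50.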

Assay [10] is described as follows: qHTS assay for small molecule agonists of the antioxidant response element (ARE) signaling pathway measured by Nrf2-dependant transcriptional activity (AID 720636; active means well fitted curve in the direction sought with a large enough effect in the repeat runs; inconclusive means weak or mixed curves; inactive means no such curve, though single readings can be large; an effect the other way counts as inactive or inconclusive; further: potency means the concentration at half of the fitted maximal effect; on activation: % of control where 0% means no effect). As to conditions: ARE-luc HepG2, Nrf2 luciferase reporter, 16 h; series mostly up to 92.4 µM. The gist of the method: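 ARE-luc HepG2 cells carrying an Nrf2-responsive luciferase reporter were plated in medium with 1% dialyzed FBS, left 6 hr at 37 C to attach, then exposed to compound for 16 hr. Luciferase luminescence was read after ONE-Glo addition.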

Assay [11] can be described thus: qHTS assay for small molecule antagonists of peroxisome proliferator-activated receptor delta signaling (AID 588535; active means well fitted inhibition curve with a large enough effect in the signal ratio, with a control signal flat, not every such curve was filed as active; inconclusive means small, poorly fitted or top-dose-only effect, or effect the other way, or a change in a side signal; inactive means no such curve, though single readings can be large or run the other way; the % refers to the signal ratio;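 on max response: cells co-treated with a PPAR-delta agonist as stimulator during compound exposure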). The following applies: HEK293T PPARd-UAS-bla, beta-lactamase FRET ratio, 18 h; 460 nm channel. The gist of the method: (§1)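 Compounds tested in titration on PPAR-delta-UAS-bla HEK293T cells grown in charcoal/dextran-stripped serum (2%); beta-lactamase activity read via CCF4 emission at 460 and 530 nm.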

Assay [12] addresses Peroxisome proliferator-activated receptor delta (Homo sapiens) (UniProt Q03181). The description is as above. The following applies: HEK293T PPARd-UAS-bla, beta-lactamase FRET ratio, 18 h; series mostly up to 76.7 µM. An outline of the steps: as §1
Assay [13] can be described thus: qHTS assay for small molecule antagonists of retinoid X receptor alpha signaling (AID 588546; active means well fitted inhibition curve with a large enough effect in the signal ratio, with a control signal flat, not every such curve was filed as active; inconclusive means small, poorly fitted or top-dose-only effect, or effect the other way, or a change in a side signal; inactive means no such curve, though single readings can be large or run the other way; the % refers to the signal ratio;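 further: cells stimulated with 9-cis-retinoic acid as agonist; on the % scale 0 is the no-effect control and ±100 the full control effect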). As to conditions: HEK293T RXRa-UAS-bla, beta-lactamase ratio, antagonist mode; measured here: W530 green channel, cytotoxicity proxy. The gist of the method:
(§2)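 Beta-lactamase reporter inhibition, read as CCF4 fluorescence ratio (ex 405, em 460/530 nm) after 2 h at RT. HEK293T UAS-bla cells, 2500/well, were stimulated with 9-cis-RA at 500 or 100 nM final alongside test compound for 18 h at 37 C.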

Assay [14] addresses Retinoic acid receptor RXR-alpha (Homo sapiens) (UniProt P19793). The description is as above. As to conditions: HEK293T RXRa-UAS-bla, beta-lactamase ratio, antagonist mode. An outline of the steps: as §2
The target of assay [15] is Thyroid hormone receptor beta (Homo sapiens) (UniProt P10828). Nature of the assay: qHTS assay for small molecule antagonists of thyroid hormone receptor beta signaling (AID 588547; active means well fitted inhibition curve with a large enough effect in the signal ratio, with a control signal flat, not every such curve was filed as active; inconclusive means small, poorly fitted or top-dose-only effect, or effect the other way, or a change in a side signal; the % refers to the signal ratio;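 further: cells stimulated with 0.4 nM T3 agonist during compound exposure; on the % scale 0 is the no-effect control and ±100 the full control effect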). The following applies: TR-UAS-bla HEK293, beta-lactamase ratio, antagonist mode, 18 h. The gist of the method:
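TR-UAS-bla GripTite HEK293 cells in 2% charcoal/dextran FBS medium were preincubated 4 h at 37 C, given compound (0.59 nM to 92 uM) plus 0.4 nM T3 (final) for 18 h, then CCF4 for 2 h at RT; Hill fit gave IC50.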

The nature of assay [16]: qHTS assay for small molecule activators of the p53 signaling pathway (AID 651743; active means well fitted activation curve with a large enough effect in the signal ratio, not every such curve was filed as active; inconclusive means small, poorly fitted or top-dose-only effect, or a change in a side signal; the % refers to the signal ratio; further: potency means the concentration at half of the fitted maximal effect; on activation: % of control where 0% means no effect). As to conditions: HCT-116 p53RE-bla, beta-lactamase FRET ratio, 16 h; activation: stronger effect = higher value. The gist of the method: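 Here HCT-116 cells with an integrated p53-responsive beta-lactamase gene were incubated with compounds (16 hours, 37 C) after a 5-hour plating period; beta-lactamase activity was detected as fluorescence intensity via B/G FRET substrate.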

For assay [17], the target named is Estrogen receptor (Homo sapiens) (UniProt P03372). Nature of the assay: qHTS assay for small molecule agonists of estrogen receptor alpha signaling (AID 588514).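 Further: 0% = vehicle only and 100% = reference agonist; nearly all actives have a fitted effect of over 70% in size.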 The following applies: ER-alpha-UAS-bla HEK293, beta-lactamase ratio, 18 h, percent of full estradiol response, vehicle zero; series mostly up to 76.8 µM. An outline of the steps:
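Fluorescence from CCF4 cleavage reports ER-alpha-driven beta-lactamase expression in HEK 293 cells treated 18 hrs at 37 C. Data normalized to 17-beta-estradiol (20 nM) and DMSO, fitted to Hill equation.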

Assay [18] in a line: qHTS assay to identify small molecules that stimulate interleukin-8 (IL-8) secretion (AID 651758; active means well fitted activation curve with a large enough effect in the signal ratio; inconclusive means small, poorly fitted or top-dose-only effect, or effect the other way, or a change in a side signal; the % refers to the signal ratio; further: 0% is about no effect). As to conditions: HTRF ratio (665/615); series mostly up to 92.2 µM. The gist of the method: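 Quantitative HTS in THP-1 monocytic cells at 2000 cells per well, with 16 hrs compound incubation at 37 C. IL-8 in the medium was then quantified by HTRF immunoassay, read after 1-3 hrs at room temperature.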

Assay [19] is described as follows: qHTS assay for small molecule activators of the nuclear factor-kappa B (NF-kB) signaling pathway (AID 651749; active means well fitted activation curve with a large enough effect in the signal ratio; inconclusive means small, poorly fitted or top-dose-only effect, or a change in a side signal; the % refers to the signal ratio; further: % of control where 0% means no effect). As to conditions: NF-kB-bla ME-180 cells, beta-lactamase FRET ratio, 16 h; stronger effect = higher value. The gist of the method:
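Beta-lactamase reporter expression, controlled by NF-kB response elements in ME-180 cells, was quantified fluorometrically via FRET disruption; cells at 2,000/well had been incubated with 23 nL test compound for 16 hr.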

The target in assay [20] is Glucocorticoid receptor (Homo sapiens) (UniProt P04150). The assay can be described thus: qHTS assay for small molecule antagonists of glucocorticoid receptor signaling (AID 588533; active means well fitted inhibition curve with a large enough effect in the signal ratio, with a control signal flat, not every such curve was filed as active; inconclusive means small, poorly fitted or top-dose-only effect, or effect the other way, or a change in a side signal; the % refers to the signal ratio;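 further: cells stimulated with 2 nM dexamethasone as agonist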; further: potency means the concentration at half of the fitted maximal effect). The following applies: HeLa MMTV-bla, GRE beta-lactamase ratio, antagonist mode, 18 h; series mostly up to 76.8 µM. The gist of the method: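 Antagonist-mode qHTS: compound titrations added to GRE-bla HeLa cells, then dexamethasone 2 nM final; 18 h, 37 C. CCF4 FRET fluorescence normalized to dexamethasone and DMSO; IC50 from Hill fit.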
Sequence of Glucocorticoid receptor (Homo sapiens) (P04150 whole entry, looked up): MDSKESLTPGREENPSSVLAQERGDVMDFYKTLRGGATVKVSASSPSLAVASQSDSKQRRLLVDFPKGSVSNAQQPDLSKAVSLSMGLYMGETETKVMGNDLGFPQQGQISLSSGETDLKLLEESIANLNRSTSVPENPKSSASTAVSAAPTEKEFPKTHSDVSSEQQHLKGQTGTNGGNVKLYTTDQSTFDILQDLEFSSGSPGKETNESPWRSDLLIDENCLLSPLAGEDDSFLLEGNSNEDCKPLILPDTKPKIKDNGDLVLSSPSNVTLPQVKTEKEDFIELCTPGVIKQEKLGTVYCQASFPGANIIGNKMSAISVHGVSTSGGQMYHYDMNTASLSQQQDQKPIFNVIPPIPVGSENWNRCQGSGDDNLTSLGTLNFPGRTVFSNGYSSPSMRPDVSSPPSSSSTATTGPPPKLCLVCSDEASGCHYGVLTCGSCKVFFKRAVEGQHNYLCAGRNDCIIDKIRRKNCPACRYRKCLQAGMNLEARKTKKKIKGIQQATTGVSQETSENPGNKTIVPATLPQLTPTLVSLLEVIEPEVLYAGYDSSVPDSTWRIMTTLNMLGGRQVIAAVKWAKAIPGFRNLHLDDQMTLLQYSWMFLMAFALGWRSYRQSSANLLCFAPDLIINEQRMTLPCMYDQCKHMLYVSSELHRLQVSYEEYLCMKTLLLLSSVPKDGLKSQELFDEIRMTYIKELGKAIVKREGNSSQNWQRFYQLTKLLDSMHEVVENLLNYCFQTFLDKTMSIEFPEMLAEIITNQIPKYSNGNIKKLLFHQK

From PubChem BioAssay (NCATS) come the findings set out here.

Values joined by “and” are separate entries in the source; they are usually repeats but may differ in a detail not shown here. Identical values can stand only once. Active and inactive are the calls of the source. Unless noted, the call rests on the fitted dose curve.

Sequence of Vitamin D3 receptor (Homo sapiens) (P11473 whole entry, looked up): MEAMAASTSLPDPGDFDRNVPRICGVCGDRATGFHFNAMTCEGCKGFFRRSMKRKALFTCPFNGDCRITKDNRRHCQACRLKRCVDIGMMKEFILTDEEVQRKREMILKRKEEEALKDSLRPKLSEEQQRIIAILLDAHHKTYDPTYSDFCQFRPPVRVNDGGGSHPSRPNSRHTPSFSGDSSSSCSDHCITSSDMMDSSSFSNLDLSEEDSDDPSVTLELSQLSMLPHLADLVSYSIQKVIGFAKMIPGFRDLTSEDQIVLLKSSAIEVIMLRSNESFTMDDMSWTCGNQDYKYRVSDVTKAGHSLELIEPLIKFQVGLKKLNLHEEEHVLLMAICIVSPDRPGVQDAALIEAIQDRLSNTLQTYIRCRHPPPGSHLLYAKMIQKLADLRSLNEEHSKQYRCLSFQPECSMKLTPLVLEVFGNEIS
Sequence of Peroxisome proliferator-activated receptor delta (Homo sapiens) (Q03181 whole entry, looked up): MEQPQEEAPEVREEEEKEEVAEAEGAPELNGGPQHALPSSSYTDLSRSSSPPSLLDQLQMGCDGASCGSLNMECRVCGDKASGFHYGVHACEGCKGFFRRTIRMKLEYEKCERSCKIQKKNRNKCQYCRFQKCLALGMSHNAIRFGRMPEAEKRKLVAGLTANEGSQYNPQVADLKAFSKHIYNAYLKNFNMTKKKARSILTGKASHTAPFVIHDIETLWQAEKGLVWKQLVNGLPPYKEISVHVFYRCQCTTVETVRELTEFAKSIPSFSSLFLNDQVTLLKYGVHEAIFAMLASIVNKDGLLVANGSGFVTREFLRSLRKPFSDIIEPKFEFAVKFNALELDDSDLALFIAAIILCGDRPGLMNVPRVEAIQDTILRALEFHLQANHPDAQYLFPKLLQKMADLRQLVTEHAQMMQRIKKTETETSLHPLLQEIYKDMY
Sequence of Cytochrome P450 3A4 (Homo sapiens) (P08684 whole entry, looked up): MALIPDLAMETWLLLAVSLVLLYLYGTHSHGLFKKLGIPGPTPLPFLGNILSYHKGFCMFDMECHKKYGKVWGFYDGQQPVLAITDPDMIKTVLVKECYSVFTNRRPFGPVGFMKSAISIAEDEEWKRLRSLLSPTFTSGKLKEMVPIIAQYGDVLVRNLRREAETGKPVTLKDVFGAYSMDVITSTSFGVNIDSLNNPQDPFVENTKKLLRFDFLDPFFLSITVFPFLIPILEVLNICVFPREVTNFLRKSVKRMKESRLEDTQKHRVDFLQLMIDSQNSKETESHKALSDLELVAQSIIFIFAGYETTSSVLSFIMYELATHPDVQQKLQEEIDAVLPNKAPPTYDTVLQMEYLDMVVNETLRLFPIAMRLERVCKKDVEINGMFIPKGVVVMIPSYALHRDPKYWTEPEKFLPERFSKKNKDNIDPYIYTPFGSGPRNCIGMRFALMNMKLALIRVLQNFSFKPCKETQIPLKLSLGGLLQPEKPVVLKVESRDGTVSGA

On to `CC/C(=C(\c1ccccc1)c1ccc(OCCN(C)C)cc1)c1ccc(O)cc1`, for which the result in [1] was inactive.

Take `Nc1ccc2cc3ccccc3cc2c1`: the Potency entry in assay [2] was “inactive”.

As for `c1ccc2c(c1)ccc1cc3c(ccc4ccccc43)cc12`, the Potency entry in [3] and in [4] was “inactive” throughout. Also, the max response in assay [5] is -11.8%. For the same molecule, the result in assay [6] and in [7] was inactive.

Consider `C=CC(=O)OCC(CO)(COC(=O)C=C)COC(=O)C=C`, for which the result in [8] was inactive.

`CCCCCCCC[N+](CCCCCCCC)(CCCCCCCC)CCCCCCCC`: the Potency entry in assay [2], in assay [9] and in assay [10] was “inactive” in each case.

`O=C(/C=C/c1ccc(O)c(O)c1)OC1C[C@](O)(C(=O)O)C[C@@H](O)[C@H]1O` (stereo partly drawn): the max response in [11] is 3.46% and 31.4%; in assay [5] it was 6.31% and 0.0385%; in assay [13], -7.31% and 4.34%; in [14], -11.4% (inactive) and -2.14% (inactive). For the same molecule, the outcome in assay [12], in [6], in assay [8] and in assay [7] was inactive. Besides, the activity change % (negative = inhibition) in [15] is -9.6% (inactive) and 0.221% (inactive). In addition, the activation in assay [16] was -1.07% (inactive) and -1.86% (inactive). In assay [10], the Potency result was “inactive”.

Regarding `O=C1OC2(c3cc(Br)c(O)c(Br)c3Oc3c2cc(Br)c(O)c3Br)c2c(Cl)c(Cl)c(Cl)c(Cl)c21`, the Potency result in [2], in [3], in [9] and in assay [10] was “inactive” throughout. The outcome in [17] and in assay [18] was inactive. Moreover, the figures for the max response in assay [13] and in assay [14] were 20.8% and 7.11% (inactive), respectively. The activity change % (negative = inhibition) in assay [15] is 2.12% (inactive).

Take `C=C(C)c1ccccc1`: the Potency entry in assay [4], in [9] and in assay [10] was “inactive” each time. Further, the result in assay [1], in assay [6], in assay [18] and in assay [7] was inactive. Besides, the max response in [5] is -11%; in [13] it was -0.247%; in assay [14] it was -3.16% (inactive). In addition, the activity change % (negative = inhibition) in assay [15] is 2.47% (inactive). Also, the activation in assay [16] was -1.34% (inactive); in assay [19] it was 1.11% (inactive).

Turning to `C=CC(=O)OCCOCCOC(=O)C=C`, the Potency in [3] was 35.5 µM [inconclusive] (active); in assay [20], 44.7 µM (active); in [10], 66.8 µM (active). Besides, the result in assay [8] and in assay [7] was inactive. In [16], the activation was 2.89% (inactive).

Take `O=C1OC(O)C(C(Cl)Cl)=C1Cl` (stereo not drawn): the Potency in assay [9] was 44.7 µM (active). In addition, the outcome in assay [1] and in assay [7] was inactive. In addition, the max response in assay [13] is -8.4%; in [14], -25.5% (inactive). The activation in assay [16] was -1.76% (inactive); in assay [19], -0.496% (inactive).

`Oc1ccc2cc(SSc3ccc4cc(O)ccc4c3)ccc2c1`: the Potency entry in assay [2] is “inactive”. Also, the result in assay [8] was inactive. For the same molecule, in [19], the activation is 0.682% (inactive).

For `C/C=C1\C(=O)C[C@H]2[C@@H]3CCC4=CC(=O)CC[C@]4(C)[C@H]3CC[C@]12C`, the outcome in [8] was inactive. Moreover, the activation in [19] is -4.79% (inactive).

With `c1cc(OCC2CO2)cc(OCC2CO2)c1` (stereo not drawn), the outcome in assay [17], in [1], in [8] and in assay [7] was inactive.

For `CC(=O)Nc1ccc(C(=O)CCl)cc1`, the Potency in [20] was 39.8 µM (active); in assay [9] it was 25.1 µM (active); in [16], 31.6 µM (active). In addition, the activation in [19] is -3.62% (inactive).

As to `O=C=Nc1ccc(Cc2ccc(N=C=O)cc2)cc1`, the Potency result in assay [2], in [4], in [20], in assay [9] and in assay [10] was “inactive” each time. Moreover, the max response is -20% and 23.7% in [11]; -1.3% and -4.07% in assay [5]; -3.54% and -5.83% in assay [13]; 9.21% (inactive) and 0.991% (inactive) in assay [14]. Besides, the result in assay [12], in assay [1], in assay [6], in assay [8], in assay [18] and in [7] was inactive. Also, the activity change % (negative = inhibition) in assay [15] was -3.37% (inactive) and 10% (inactive). Further, the activation is 6.25% (inactive) and 1.32% (inactive) in assay [16]; 0.0924% (inactive) in assay [19].
